# From PubChem BioAssay AID449739 (Vanderbilt High Throughput Screening Facility, 2010)
# In all, about 100,000 compounds went through this assay and about 4,200 (4.2%) were called active.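 Rule for the calls: active = single-dose well whose peak fluorescence ratio is a statistical outlier from its plate by either plate-standardised score or position-corrected B-score; inactive = the rest.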 For the sample, actives were picked, then their nearest neighbours and some compounds at random.
# Target: Voltage-dependent T-type calcium channel subunit alpha-1H (Homo sapiens) (UniProt O95180)
# Sequence (O95180 whole entry, looked up): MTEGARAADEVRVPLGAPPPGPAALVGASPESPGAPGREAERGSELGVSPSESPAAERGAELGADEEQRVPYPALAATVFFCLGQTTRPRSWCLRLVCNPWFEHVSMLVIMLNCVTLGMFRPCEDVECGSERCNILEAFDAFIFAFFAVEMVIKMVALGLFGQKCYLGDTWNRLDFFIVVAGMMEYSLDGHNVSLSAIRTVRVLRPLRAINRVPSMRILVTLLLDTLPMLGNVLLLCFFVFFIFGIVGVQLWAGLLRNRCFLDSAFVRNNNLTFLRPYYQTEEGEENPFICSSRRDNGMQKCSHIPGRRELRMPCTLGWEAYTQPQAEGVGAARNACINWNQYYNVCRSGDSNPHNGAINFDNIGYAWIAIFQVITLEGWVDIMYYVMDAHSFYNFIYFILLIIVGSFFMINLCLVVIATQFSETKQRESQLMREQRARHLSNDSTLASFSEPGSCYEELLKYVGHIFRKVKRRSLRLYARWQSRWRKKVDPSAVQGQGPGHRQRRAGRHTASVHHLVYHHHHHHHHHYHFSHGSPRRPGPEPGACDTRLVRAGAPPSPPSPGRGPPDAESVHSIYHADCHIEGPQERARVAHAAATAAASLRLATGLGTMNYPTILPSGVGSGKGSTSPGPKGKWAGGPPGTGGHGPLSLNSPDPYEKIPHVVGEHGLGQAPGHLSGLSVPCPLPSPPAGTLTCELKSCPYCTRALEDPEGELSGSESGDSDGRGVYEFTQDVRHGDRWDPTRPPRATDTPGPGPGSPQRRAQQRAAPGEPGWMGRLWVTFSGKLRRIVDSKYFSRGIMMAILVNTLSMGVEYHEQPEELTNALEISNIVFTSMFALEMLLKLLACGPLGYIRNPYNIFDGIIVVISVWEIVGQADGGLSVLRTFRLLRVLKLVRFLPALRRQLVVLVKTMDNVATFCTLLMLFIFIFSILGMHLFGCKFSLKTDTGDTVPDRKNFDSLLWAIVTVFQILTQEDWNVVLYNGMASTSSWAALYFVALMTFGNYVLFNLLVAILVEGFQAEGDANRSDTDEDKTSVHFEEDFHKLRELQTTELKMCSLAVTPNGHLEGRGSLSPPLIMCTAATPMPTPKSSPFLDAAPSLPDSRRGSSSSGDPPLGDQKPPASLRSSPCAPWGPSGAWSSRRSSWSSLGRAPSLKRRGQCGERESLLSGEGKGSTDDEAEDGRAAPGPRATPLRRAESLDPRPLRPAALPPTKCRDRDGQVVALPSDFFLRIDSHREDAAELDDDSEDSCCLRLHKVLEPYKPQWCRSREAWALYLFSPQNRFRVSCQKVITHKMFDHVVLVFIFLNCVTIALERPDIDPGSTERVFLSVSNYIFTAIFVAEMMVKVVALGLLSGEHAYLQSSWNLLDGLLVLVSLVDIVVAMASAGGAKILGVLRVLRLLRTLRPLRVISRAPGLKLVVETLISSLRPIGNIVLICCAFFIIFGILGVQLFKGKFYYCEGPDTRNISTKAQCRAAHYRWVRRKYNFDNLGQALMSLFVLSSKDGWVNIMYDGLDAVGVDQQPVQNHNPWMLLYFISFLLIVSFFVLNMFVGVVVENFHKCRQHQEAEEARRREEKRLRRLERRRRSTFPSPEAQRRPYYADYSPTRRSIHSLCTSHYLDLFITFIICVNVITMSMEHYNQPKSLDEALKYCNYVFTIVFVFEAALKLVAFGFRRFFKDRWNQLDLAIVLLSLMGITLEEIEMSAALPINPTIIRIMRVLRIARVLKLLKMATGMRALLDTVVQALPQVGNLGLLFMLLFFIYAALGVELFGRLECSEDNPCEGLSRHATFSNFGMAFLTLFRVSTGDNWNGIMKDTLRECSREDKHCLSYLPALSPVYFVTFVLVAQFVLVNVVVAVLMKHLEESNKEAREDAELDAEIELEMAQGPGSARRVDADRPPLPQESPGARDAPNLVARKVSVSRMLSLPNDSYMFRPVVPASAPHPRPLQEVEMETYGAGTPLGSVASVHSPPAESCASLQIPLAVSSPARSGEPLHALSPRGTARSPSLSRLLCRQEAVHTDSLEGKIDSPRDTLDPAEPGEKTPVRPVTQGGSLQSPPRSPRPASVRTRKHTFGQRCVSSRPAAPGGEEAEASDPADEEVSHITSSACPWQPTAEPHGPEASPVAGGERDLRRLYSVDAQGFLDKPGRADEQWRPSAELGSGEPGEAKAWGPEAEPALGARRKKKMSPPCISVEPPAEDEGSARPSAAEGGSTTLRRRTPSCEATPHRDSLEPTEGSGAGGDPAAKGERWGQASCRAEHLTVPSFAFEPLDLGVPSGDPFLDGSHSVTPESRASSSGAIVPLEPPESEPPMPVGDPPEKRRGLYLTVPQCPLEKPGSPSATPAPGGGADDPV
# Assay: Cav3.2 calcium influx blockers – cell-based, Fluo-4 calcium fluorescence, FDSS, MLSMR library, primary screen (AID 449739)
# Conditions: Cav3.2-expressing cells, at 10 µM, active compounds read low
row,SMILES,B-score
1,C=CCn1c(SCC(=O)NCc2ccccc2)nnc1-c1cc(Br)ccc1O,-6.89 (active)
2,Brc1ccc(C2=CC(c3ccco3)n3ncnc3N2)cc1 (stereo not drawn),-4.77 (active)
3,COc1ccc(-c2nn(-c3ccccc3)cc2C(=O)Nc2nccs2)cc1OC,-3.24 (inactive)
4,Cc1nn(-c2ccccc2)c(C)c1C(=O)OCC(=O)NC(=O)NC1CCCCC1,-5.85 (active)
5,O=C(c1ccc(Cl)cc1)c1cnc(Nc2ccccc2)s1,0.657 (inactive)
6,C/C(=N\NC(=O)c1ccccc1C)c1ccc(N2CCOCC2)cc1,-0.0283 (inactive)
7,OCCCN1c2ccccc2Nc2nnc(-c3ccccc3)cc21,0.492 (inactive)
8,O=C(NC(Nc1nc2ccc([N+](=O)[O-])cc2s1)(C(F)(F)F)C(F)(F)F)c1ccccc1,-8.17 (active)
9,Cc1ccc(NC(=S)NC(=O)c2ccc(-c3ccccc3)cc2)cc1,-0.678 (inactive)
10,Cc1ccc(C(=O)N/N=C/c2sc(=O)n(Cc3cccc(C(=O)O)c3)c2Cl)cc1,2.4 (inactive)
11,CC1(C)C=C2[C@H]3CC[C@@H]4[C@@]5(C)CCC(=O)C(C)(C)[C@@H]5CC[C@@]4(C)[C@]3(C)CC[C@@]2(C(=O)O)CC1,-0.0499 (inactive)
12,O=C(NC1CC1)c1ccc2c(c1)NC(=O)c1ccccc1S2,-0.133 (inactive)
13,COc1c(O)cc2oc(-c3ccc(O)c(O)c3)cc(=O)c2c1O,1.78 (inactive)
14,COc1ccc(/C=C/C(=O)Nc2c(C)nn(C)c2C)cc1COc1ccc(Br)cc1,-1.13 (inactive)
15,O=C(CCCOc1ccccc1)NCc1ccco1,-0.629 (inactive)
16,CCOC(=O)C1=C(CNC2CCCCC2)NC(=O)NC1c1cc(C)ccc1C (stereo not drawn),-3.93 (active)
17,CCCC(=O)NC(C)C(c1cccs1)N1CCN(c2ccccc2)CC1 (stereo not drawn),-0.0337 (inactive)
18,O=C(CN1CCN(c2ccc(F)cc2)CC1)Nc1cccc(C(F)(F)F)c1,-5.59 (active)
19,Cc1c(NC(=O)CCCOc2ccccc2)cccc1[N+](=O)[O-],-0.161 (inactive)
20,Oc1ccc2ccc3cccc[n+]3c2c1,-10 (active)
21,O=C(CN1CCCCC1)N1c2ccccc2Sc2ccc(C(F)(F)F)cc21,-2.51 (inactive)
22,C=CCn1c(-c2ccc(Cl)cc2)ccc(C#N)c1=O,-1.56 (inactive)
23,O=C(O)CC(c1ccccc1)n1cnnn1 (stereo not drawn),0.533 (inactive)
24,CC(C)C(=O)Nc1cccc(NC(=S)NC(=O)C(c2ccccc2)c2ccccc2)c1,-5.49 (active)

row,SMILES,B-score
1,CC(=O)n1cc([C@@H]2C=C(C(=O)N3CCN(Cc4ccc5c(c4)OCO5)CC3)O[C@H](OCc3ccc(CO)cc3)C2)c2ccccc21,-1.49 (inactive)
2,CSc1ccc(S(=O)(=O)NC2CCCCC2)cc1,-0.215 (inactive)
3,Cn1cccc1Cc1nnc(SCC(=O)NCCc2ccccc2)n1-c1ccc(F)cc1,-2.55 (inactive)
4,O=C(CSc1nc(C2CC2)nc2ccccc12)Nc1ccc2c(c1)OCCO2,0.0431 (inactive)
5,COc1ccccc1-c1nnc(SCC(=O)N2CC(C)CC(C)C2)o1 (stereo not drawn),0.0644 (inactive)
6,COC(=O)c1ccc(NC(=O)Nc2ccc(C)cc2)cc1,0.0358 (inactive)
7,COC(=O)CN1C(C)=Nc2ccc(Br)cc2C1c1ccccc1 (stereo not drawn),-0.737 (inactive)
8,COC(=O)C1(O)CC(C(C)C)=NN1C(=O)c1ccc(Cl)cc1 (stereo not drawn),-0.542 (inactive)
9,CCc1ccc2c(c1)cc(CN(C(=S)Nc1ccccc1Cl)C1CC1)c1nnnn12,0.523 (inactive)
10,Cc1ccc(-c2csc(NCCc3nc4cc(Cl)c(Cl)cc4n3CCOCCO)n2)cc1,-0.914 (inactive)
11,CC(=O)c1nn(-c2cccc(Br)c2)cc1C(=O)c1cccc2ccccc12,-4.57 (active)
12,Cc1ccc(NC(=O)C2CC(c3ccc(F)cc3)=NO2)cc1 (stereo not drawn),0.0436 (inactive)
13,O=C(NCCc1ccccc1)/C(=C\c1ccc([N+](=O)[O-])cc1)NC(=O)c1ccccc1,0.653 (inactive)
14,CC(C)C(OC(=O)c1cccs1)C(=O)NC1CCCCC1 (stereo not drawn),-0.509 (inactive)
15,CCn1c(CNc2ccc(OC)cc2)nnc1SCC(=O)c1ccc(OC)cc1,0.231 (inactive)
16,Cc1cc(C)cc(NC(=O)CSCc2cnn(-c3ccccc3)c2-n2cccc2)c1,-2.22 (inactive)
17,CCOc1ccc(S(=O)(=O)n2ccnc2)c2ccccc12,0.109 (inactive)
18,O=C1C(=O)N(CCN2CCOCC2)C(c2ccccn2)/C1=C(/O)c1ccc(Cl)cc1 (stereo not drawn),-0.156 (inactive)
19,COc1ccc(C(=O)CN(C(=O)c2ccc(Cl)cc2)N2C(=O)c3ccccc3C2=O)cc1,-1.99 (inactive)
20,Cc1ccc(C(=O)NNC(=O)OC(C)(C)C)c(Cl)c1,-0.27 (inactive)
21,O=C(NCc1ccccc1)c1onc(CSc2ccncc2)c1C(=O)NCc1ccccc1,-0.591 (inactive)
22,CC(C)C(NS(=O)(=O)c1cccs1)C(=O)Nc1nc(C(C)(C)C)cs1 (stereo not drawn),-3.54 (inactive)
23,CC(C)(C)c1ccc(C(=O)NCCC(=O)NCc2ccco2)cc1,-0.22 (inactive)
24,O=C(NCCC1=CCCCC1)C1CCN(Cc2cnn(-c3ccccc3)c2-n2cccc2)CC1,-5.79 (active)

row,SMILES,B-score
1,N/C(=N\OC(=O)Nc1ccc(Cl)c(Cl)c1)c1ncc(C(F)(F)F)cc1Cl,-0.00792 (inactive)
2,Cc1cccc(N2C(=O)C3C(c4ccccc4)OC4(C(=O)c5ccccc5C4=O)C3C2=O)c1 (stereo not drawn),-0.244 (inactive)
3,COc1cccc(NC(=O)CN(C)S(=O)(=O)c2ccc(C)cc2)c1,0.446 (inactive)
4,CC(C)NC(=O)NCCCCCCS(C)=O (stereo not drawn),0.449 (inactive)
5,COc1ccccc1C1/C(=C(/O)c2ccc(OC(C)C)cc2)C(=O)C(=O)N1c1cc(C)on1 (stereo not drawn),-0.532 (inactive)
6,Cc1ccnc(N2CCN(C(=O)CSc3nc4ccccc4nc3N3CCCCC3)CC2)c1,-7.43 (active)
7,O=C(Nc1cccc(NC(=O)N2CCN(c3ccccc3)CC2)c1)N1CCN(c2ccccc2)CC1,-6.86 (active)
8,CNC(=O)c1ccc2nc(NC(C)=O)sc2c1,1.09 (inactive)
9,CC(C)(C)Oc1ccccc1Nc1nc(NCCO)nc(N2CCCC2)n1,0.107 (inactive)
10,CCCC(=O)N1CCc2[nH]c3ccccc3c2C1,1.88 (inactive)
11,O=C1N=C2SCCN2/C1=C\c1c(Cl)cccc1Cl,-7.62 (active)
12,CC1(OC(=O)CCc2ccccc2)C(=O)C=C2C=C(c3ccc(C#N)cc3)N(CCc3ccccn3)C=C2C1=O (stereo not drawn),0.634 (inactive)
13,O=C(CCn1c(=O)[nH]c2ccccc2c1=O)NCCCN1CCN(c2cccc(Cl)c2)CC1,-7.26 (active)
14,NC1=NC[C@@H](Cc2ccc(O)cc2)N1CC1CCCCC1,0.0175 (inactive)
15,O=C(Cc1ncc(C(F)(F)F)cc1Cl)Nc1cccc(Br)c1,-4.67 (active)
16,COc1ccc(Br)cc1/C=N/n1c(C)nnc1C,0.564 (inactive)
17,Cn1nc(C(F)(F)F)c(C(=O)Nc2cccc(C(F)(F)F)c2)c1SCc1ccc(Cl)cc1,-4.7 (inactive)
18,O=C(NCCc1ccccc1)c1ccc(OCCOc2ccccc2)cc1,-0.578 (inactive)
19,Cc1ccc(-c2nc3ccccc3[nH]2)cc1NC(=O)c1sc2ccccc2c1Cl,-3.3 (inactive)
20,COC(C[C@@H](O)C[C@@H](O)[C@H](C)OCc1ccccc1)OC,0.484 (inactive)
21,CCOC(=O)COc1ccc(Cl)cc1C1NC(=O)NC(C)=C1C(C)=O (stereo not drawn),0.0116 (inactive)
22,CCO[C@@H]1OC(C(=O)NCc2nc3ccccc3[nH]2)=C[C@H](C2CCCCC2)[C@H]1CCCO,-0.192 (inactive)
23,Cc1cc([N+](=O)[O-])ccc1NCc1cccc([N+](=O)[O-])c1,0.0686 (inactive)
24,CC(C)=CCC/C(C)=C/C(=O)O,0.444 (inactive)

row,SMILES,B-score
1,Cn1c(C(=O)N2CCC(C(N)=O)CC2)cc2c(=O)n(C)c3ccccc3c21,0.0764 (inactive)
2,COC(=O)c1ccccc1OCC(=O)N1CCN(c2ccc(Cl)cc2)CC1,-1.9 (inactive)
3,Cc1cc(-c2cccs2)nc(-n2cccc2)n1,0.352 (inactive)
4,CCOc1ccc(NC(=O)CC2NCCNC2=O)cc1 (stereo not drawn),0.0128 (inactive)
5,Cc1ccc2c(c1)-c1c(ssc1=S)C(C)(C)N2C(=O)CN1C(=O)c2ccccc2C1=O,-1.31 (inactive)
6,COc1ccc(NC(=O)c2cccc(NC(=O)c3ccco3)c2)c(OC)c1,-2.2 (inactive)
7,CCO[C@@H]1OC(C(N)=O)=C[C@H](c2ccc(Br)cc2)[C@H]1CCCO,0.335 (inactive)
8,COc1cc2c(cc1O)[C@H](Cc1ccc(Oc3cc(C[C@@H]4NCCc5cc(OC)c(O)cc54)ccc3O)cc1)NCC2,0.142 (inactive)
9,N=c1c2c(-c3ccccc3)c(-c3ccccc3)oc2ncn1Cc1ccco1,-2.43 (inactive)
10,CC(C)(C)c1ccc(C(=O)NNC(=O)Cc2ccccc2)cc1,0.185 (inactive)
11,CCCn1c(SCC(=O)Nc2cccc(C(=O)OCC)c2)nnc1-c1ccoc1C,-5.22 (active)
12,O=C(CN1CCN(C(=O)c2ccco2)CC1)Nc1ccc2c(c1)OCO2,0.902 (inactive)
13,Cc1ccc(-n2c(C)cc(/C=N/Nc3ccc([N+](=O)[O-])cn3)c2C)c(C)c1,-3.21 (inactive)
14,CSc1nsc(SC)c1NC(=O)OC1CCCCC1,-4.23 (active)
15,COc1ccc(-n2c(SCC(=O)Nc3sc4c(c3C#N)CCCC4)nnc2-c2ccc(O)cc2)cc1,-0.184 (inactive)
16,COCOc1cc(O)c(C(=O)/C=C/c2ccc(OCOC)c(OCOC)c2)c(OCOC)c1,0.785 (inactive)
17,CC(C)(C)NS(=O)(=O)c1ccc(NC(=O)NC2CCCCC2)cc1,-0.833 (inactive)
18,COc1ccc(OC)c(C(=O)c2coc3ccc(OC)cc23)c1,-3.61 (active)
19,COc1cccc(/C=N/NC(=O)C(=O)N2CCCC2)c1,1.2 (inactive)
20,CCOC(=O)C1=C(CSc2nccn2C)NC(=O)NC1c1ccc(OC)cc1 (stereo not drawn),0.905 (inactive)
21,COc1cccc(CNc2nc3nc4c(c(=O)n3[nH]2)CCC4)c1,-0.11 (inactive)
